Assay results taken from the supplement of paper PMC9446081.
± gives the standard deviation of the averaged measurements.

Tests used:
Test in all cases: relative enzymatic activity vs untreated control (fraction); higher = less inhibition
Settings in all cases: 100 µM; incubation time: 2 h at 37 C
DNA gyrase = test system: DNA gyrase
Procedure: (§1)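 In vitro enzymatic inhibition assays (ProFoldin kits) for 12 purified essential E. coli enzymes or complexes, each treated with 218 active antibacterial compounds at 100 µM for 2 h at 37°C. Read-outs were fluorescence or absorbance (phosphate detection, dye binding), converted to activity via standard curves and expressed relative to untreated DMSO controls.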

DNA helicase = DNA helicase (UniProt P0ACB1)
Procedure: as §1

DNA ligase = DNA ligase (UniProt B1XA82)
Procedure: as §1

DNA polymerase = DNA polymerase (UniProt P10443)
Procedure: as §1

DNA primase = DNA primase (UniProt P0ABS7)
Procedure: as §1

GlmU = GlmU (UniProt A7ZTU1)
Procedure: as §1

Guanlyate kinase = Guanlyate kinase (UniProt Q0TBG1)
Procedure: as §1

MurA = MurA (UniProt Q3YX52)
Procedure: as §1

MurD = biological target: T1, MurD (UniProt P14900)
T1 sequence (whole entry): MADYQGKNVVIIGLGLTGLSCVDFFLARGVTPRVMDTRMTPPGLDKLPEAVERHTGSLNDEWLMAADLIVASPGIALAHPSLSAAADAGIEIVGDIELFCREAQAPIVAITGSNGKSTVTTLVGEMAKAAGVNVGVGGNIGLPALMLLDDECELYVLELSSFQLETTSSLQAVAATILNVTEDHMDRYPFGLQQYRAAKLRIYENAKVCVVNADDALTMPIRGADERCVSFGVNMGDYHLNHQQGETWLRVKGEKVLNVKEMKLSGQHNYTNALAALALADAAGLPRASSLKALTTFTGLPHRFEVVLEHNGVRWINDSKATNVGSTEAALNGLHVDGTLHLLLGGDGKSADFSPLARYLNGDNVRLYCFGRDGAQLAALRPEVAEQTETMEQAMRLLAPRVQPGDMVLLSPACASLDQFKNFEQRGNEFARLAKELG
Procedure: as §1

MurF = biological target: T2, MurF (UniProt P11880)
T2 sequence (whole entry): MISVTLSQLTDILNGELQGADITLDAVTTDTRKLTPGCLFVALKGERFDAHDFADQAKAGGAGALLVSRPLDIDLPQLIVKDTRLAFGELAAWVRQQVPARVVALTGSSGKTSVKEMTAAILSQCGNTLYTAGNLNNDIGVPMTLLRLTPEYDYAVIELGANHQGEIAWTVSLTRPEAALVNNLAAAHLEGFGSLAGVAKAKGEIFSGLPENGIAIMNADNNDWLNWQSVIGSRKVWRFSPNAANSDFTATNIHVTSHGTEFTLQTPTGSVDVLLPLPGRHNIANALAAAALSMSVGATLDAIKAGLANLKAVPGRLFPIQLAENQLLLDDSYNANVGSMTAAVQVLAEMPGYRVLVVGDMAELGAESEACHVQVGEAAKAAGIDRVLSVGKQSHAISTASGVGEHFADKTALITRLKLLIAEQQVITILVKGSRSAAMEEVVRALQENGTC
Procedure: as §1

RNA polymerase = test system: RNA polymerase
Procedure: as §1

MurA, sequence (Q3YX52 whole entry): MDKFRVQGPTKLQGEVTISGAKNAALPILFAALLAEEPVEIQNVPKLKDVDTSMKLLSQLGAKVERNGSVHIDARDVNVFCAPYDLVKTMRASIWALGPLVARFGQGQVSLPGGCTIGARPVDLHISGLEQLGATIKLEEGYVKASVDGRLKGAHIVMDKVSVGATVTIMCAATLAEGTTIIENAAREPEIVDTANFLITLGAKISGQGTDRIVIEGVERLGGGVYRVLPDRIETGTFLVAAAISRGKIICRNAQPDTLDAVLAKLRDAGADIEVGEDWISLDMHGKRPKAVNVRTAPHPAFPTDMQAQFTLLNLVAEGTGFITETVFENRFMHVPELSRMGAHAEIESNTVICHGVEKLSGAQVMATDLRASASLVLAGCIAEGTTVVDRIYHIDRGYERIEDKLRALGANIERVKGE
Guanlyate kinase, sequence (Q0TBG1 whole entry): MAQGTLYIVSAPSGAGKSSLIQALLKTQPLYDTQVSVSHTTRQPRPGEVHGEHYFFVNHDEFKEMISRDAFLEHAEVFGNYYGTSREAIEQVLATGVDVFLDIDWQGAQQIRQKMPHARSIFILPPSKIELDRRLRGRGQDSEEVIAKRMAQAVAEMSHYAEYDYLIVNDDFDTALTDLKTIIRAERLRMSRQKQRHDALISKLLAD
GlmU, sequence (A7ZTU1 whole entry, looked up): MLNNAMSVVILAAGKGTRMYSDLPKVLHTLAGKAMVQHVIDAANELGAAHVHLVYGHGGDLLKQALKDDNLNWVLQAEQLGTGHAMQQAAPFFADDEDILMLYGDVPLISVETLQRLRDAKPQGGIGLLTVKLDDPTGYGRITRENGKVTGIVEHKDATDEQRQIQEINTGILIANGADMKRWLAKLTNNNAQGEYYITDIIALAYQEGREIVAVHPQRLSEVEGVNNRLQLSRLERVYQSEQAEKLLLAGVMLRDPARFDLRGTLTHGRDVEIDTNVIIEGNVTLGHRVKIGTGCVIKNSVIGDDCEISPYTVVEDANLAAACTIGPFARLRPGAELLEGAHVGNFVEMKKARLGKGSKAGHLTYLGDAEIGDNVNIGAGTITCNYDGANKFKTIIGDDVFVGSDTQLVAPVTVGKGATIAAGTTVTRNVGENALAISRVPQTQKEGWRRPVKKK
DNA helicase, sequence (P0ACB1 whole entry): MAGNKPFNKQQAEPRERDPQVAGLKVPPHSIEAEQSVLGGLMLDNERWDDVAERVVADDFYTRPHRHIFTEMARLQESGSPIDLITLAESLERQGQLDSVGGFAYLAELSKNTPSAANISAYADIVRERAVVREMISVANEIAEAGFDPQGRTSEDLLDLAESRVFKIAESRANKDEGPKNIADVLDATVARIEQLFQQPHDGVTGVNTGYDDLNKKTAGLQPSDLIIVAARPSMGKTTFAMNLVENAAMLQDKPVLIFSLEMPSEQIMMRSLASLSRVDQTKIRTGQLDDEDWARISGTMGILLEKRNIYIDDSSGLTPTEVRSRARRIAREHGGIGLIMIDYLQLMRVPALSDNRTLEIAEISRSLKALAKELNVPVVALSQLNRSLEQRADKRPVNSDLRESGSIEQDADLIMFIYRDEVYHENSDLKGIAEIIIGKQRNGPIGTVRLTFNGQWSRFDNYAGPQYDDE
DNA primase, sequence (P0ABS7 whole entry): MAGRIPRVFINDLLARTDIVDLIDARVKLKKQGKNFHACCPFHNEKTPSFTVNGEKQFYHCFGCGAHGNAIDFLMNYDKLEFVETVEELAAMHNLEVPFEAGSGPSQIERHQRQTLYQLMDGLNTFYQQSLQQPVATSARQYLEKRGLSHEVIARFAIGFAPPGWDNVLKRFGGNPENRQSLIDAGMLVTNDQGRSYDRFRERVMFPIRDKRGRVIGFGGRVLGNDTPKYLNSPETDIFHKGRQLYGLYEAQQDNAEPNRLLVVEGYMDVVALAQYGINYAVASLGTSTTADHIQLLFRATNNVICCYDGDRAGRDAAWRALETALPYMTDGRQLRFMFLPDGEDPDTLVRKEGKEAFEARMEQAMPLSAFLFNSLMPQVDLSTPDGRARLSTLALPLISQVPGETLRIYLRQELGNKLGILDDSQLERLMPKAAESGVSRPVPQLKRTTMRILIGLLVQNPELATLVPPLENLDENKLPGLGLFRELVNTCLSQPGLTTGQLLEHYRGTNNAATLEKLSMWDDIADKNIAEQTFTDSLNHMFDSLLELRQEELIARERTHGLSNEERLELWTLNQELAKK
DNA ligase, sequence (B1XA82 whole entry): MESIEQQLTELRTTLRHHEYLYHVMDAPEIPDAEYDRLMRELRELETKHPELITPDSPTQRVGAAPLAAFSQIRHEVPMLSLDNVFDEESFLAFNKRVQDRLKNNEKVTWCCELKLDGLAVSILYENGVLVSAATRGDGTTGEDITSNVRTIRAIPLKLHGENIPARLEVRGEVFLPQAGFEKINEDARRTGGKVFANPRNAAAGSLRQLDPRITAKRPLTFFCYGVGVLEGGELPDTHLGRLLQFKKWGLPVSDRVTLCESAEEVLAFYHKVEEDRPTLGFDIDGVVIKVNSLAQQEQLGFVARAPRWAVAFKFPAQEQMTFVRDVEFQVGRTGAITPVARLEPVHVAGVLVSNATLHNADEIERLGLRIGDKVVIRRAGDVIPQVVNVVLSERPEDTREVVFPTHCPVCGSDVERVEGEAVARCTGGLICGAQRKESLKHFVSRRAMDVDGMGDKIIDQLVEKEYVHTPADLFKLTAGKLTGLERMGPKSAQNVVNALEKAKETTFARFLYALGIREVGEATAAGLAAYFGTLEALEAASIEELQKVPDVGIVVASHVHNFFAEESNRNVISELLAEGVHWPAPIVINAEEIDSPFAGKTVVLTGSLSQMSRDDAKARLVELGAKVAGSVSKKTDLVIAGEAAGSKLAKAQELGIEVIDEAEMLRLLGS
DNA polymerase, sequence (P10443 whole entry): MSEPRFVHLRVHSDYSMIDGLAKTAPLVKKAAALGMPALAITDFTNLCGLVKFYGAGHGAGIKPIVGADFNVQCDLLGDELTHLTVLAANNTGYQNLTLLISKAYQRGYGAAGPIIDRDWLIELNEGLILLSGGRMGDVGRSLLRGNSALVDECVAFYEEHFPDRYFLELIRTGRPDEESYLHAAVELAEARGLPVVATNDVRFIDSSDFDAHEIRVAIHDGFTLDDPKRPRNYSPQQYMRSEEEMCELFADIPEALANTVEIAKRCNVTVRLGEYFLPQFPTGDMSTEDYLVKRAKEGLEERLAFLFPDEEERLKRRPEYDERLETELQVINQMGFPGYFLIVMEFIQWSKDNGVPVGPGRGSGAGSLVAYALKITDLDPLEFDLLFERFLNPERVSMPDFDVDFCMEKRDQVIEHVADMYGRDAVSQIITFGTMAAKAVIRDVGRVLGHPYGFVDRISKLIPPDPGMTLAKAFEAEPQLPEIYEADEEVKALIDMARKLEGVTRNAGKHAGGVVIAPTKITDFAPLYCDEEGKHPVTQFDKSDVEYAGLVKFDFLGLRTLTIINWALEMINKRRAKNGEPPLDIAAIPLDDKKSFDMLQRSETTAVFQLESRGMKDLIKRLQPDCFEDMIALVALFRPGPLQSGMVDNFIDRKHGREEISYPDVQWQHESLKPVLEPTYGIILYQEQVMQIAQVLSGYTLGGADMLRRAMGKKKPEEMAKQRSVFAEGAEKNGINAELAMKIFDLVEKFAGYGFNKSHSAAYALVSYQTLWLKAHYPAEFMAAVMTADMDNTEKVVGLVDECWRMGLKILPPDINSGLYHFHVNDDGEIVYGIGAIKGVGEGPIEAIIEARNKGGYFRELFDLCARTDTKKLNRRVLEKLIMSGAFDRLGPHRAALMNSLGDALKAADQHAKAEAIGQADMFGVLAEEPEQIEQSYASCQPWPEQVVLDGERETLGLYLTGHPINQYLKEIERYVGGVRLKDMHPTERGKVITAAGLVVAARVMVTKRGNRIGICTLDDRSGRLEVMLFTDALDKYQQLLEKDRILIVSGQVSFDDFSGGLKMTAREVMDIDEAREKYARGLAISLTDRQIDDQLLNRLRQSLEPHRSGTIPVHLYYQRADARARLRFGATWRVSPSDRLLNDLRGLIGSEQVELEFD

SMILES | relative enzymatic activity (DNA gyrase) | relative enzymatic activity (DNA helicase) | relative enzymatic activity (DNA ligase) | relative enzymatic activity (DNA polymerase) | relative enzymatic activity (DNA primase) | relative enzymatic activity (GlmU) | relative enzymatic activity (Guanlyate kinase) | relative enzymatic activity (MurA) | relative enzymatic activity (MurD) | relative enzymatic activity (MurF) | relative enzymatic activity (RNA polymerase)
O=C1C=CC(=O)N1 | 0.511 ± 0.14 | 0.616 ± 0.23 | 0.848 ± 0.071 | 1 ± 0.3 | 0.801 ± 0.014 | 0.973 ± 0.066 | 0.814 ± 0.18 | 0.171 ± 0.052 | 0.533 ± 0.5 | 0.951 ± 0.22 | 0.83 ± 0.2
NCCC(O)C(=O)NC1CC(N)C(OC2OC(CN)C(O)C(O)C2O)C(O)C1OC1OC(CO)C(O)C(N)C1O.O (stereo not drawn) | 0.693 ± 0.16 | 0.562 ± 0.14 | 0.998 ± 0.06 | 0.875 ± 0.12 | 0.824 ± 0.023 | 0.994 ± 0.011 | 0.647 ± 0.01 | 0.963 ± 0.055 | 0.564 ± 0.37 | 0.962 ± 0.21 | 0.434 ± 0.49
C=CC1=C(C(=O)O)N2C(=O)C(NC(=O)C(=NO)c3csc(N)n3)C2SC1 (stereo not drawn) | 0.393 ± 0.35 | 0.553 ± 0.15 | 1.19 ± 0.35 | 1.06 ± 0.12 | 0.8619 ± 0.0016 | 0.976 ± 0.068 | 0.917 ± 0.087 | 0.127 ± 0.04 | 0.596 ± 0.39 | 0.968 ± 0.27 | 0.768 ± 0.033
CC1CCc2cc(F)cc3c(=O)c(C(=O)O)cn1c23 (stereo not drawn) | 0.0609 ± 0.086 | 0.593 ± 0.15 | 0.937 ± 0.35 | 1.41 ± 0.53 | 0.655 ± 0.13 | 0.9984 ± 0.0089 | 1.03 ± 0.1 | 0.715 ± 0.16 | 0.568 ± 0.39 | 0.97 ± 0.2 | 1.04 ± 0.22
CNC1C(O)C(NC)C2OC3(O)C(=O)CC(C)OC3OC2C1O.Cl.Cl (stereo not drawn) | 0.963 ± 0.22 | 0.484 ± 0.0079 | 1.07 ± 0.22 | 1.35 ± 0.45 | 0.693 ± 0.19 | 1.02 ± 0.015 | 0.421 ± 0.021 | 0.4888 ± 0.0032 | 0.533 ± 0.35 | 0.898 ± 0.16 | 0.871 ± 0.064
CN(C)C1C(O)=C(C(N)=O)C(=O)C2(O)C(O)=C3C(=O)c4c(O)cccc4C(C)(O)C3C(O)C12.Cl (stereo not drawn) | 0.0137 ± 0.019 | 0.171 ± 0.03 | 0.908 ± 0.21 | 0.4407 ± 0.0041 | 0.517 ± 0.0096 | 1.02 ± 0.013 | 0.521 ± 0.0059 | 0.0726 ± 0.028 | 0.635 ± 0.42 | 1.02 ± 0.25 | 0.177 ± 0.017
CO[C@@]12[C@@H]3N[C@@H]3CN1C1=C(C(=O)C(N)=C(C)C1=O)[C@@H]2COC(N)=O | 1.25 ± 0.4 | 0.689 ± 0.37 | 0.844 ± 0.031 | 1.17 ± 0.19 | 0.837 ± 0.014 | 0.979 ± 0.0078 | 0.861 ± 0.01 | 0.431 ± 0.072 | 0.615 ± 0.42 | 0.942 ± 0.24 | 0.82 ± 0.035
CC1CCC2(C)C(C=O)=CCCC2C1(C)CC1OC(O)C(=O)C12CO2 (stereo not drawn) | 0.075 ± 0.11 | 0.688 ± 0.45 | 1.12 ± 0.035 | 1.15 ± 0.2 | 0.89 ± 0.017 | 1.008 ± 0.0078 | 0.956 ± 0.024 | 0.662 ± 0.12 | 0.612 ± 0.41 | 0.577 ± 0.81 | 1.06 ± 0.13
CN(C)[C@@H]1C(=O)[C@@H](C(N)=O)C(=O)[C@@]2(O)C(=O)[C@@H]3C(=O)c4c(O)c(NC(=O)CN5CCCC5)cc(F)c4C[C@H]3C[C@@H]12 | 0.0486 ± 0.069 | 0.103 ± 0.0053 | 0.94816 ± 9.1e-05 | 1.06 ± 0.31 | 0.456 ± 0.15 | 0.9445 ± 0.0056 | 0.347 ± 0.035 | 0.63 ± 0.26 | 0.632 ± 0.45 | 0.943 ± 0.19 | 0.118 ± 0.028
CC[C@H]1OC(=O)[C@H](C)[C@@H](O[C@H]2C[C@@](C)(OC)[C@@H](O)[C@H](C)O2)[C@H](C)[C@@H](O[C@@H]2O[C@H](C)C[C@H](N(C)C)[C@H]2O)[C@](C)(OC)C[C@@H](C)C(=O)[C@H](C)[C@@H](O)[C@]1(C)O | 0.647 ± 0.56 | 0.732 ± 0.33 | 0.901 ± 0.15 | 1.15 ± 0.22 | 0.831 ± 0.025 | 1.03 ± 0.0049 | 0.97 ± 0.048 | 0.856 ± 0.12 | 0.58 ± 0.37 | 0.942 ± 0.24 | 0.862 ± 0.13
CN(C)c1ccc(O)c2c1C[C@H]1C[C@H]3[C@H](N(C)C)C(=O)C(C(N)=O)=C(O)[C@@]3(O)C(=O)[C@H]1C2=O | 0.655 ± 0.27 | 0.659 ± 0.38 | 0.8389 ± 0.0033 | 0.961 ± 0.2 | 0.669 ± 0.027 | 0.995 ± 0.035 | 0.701 ± 0.069 | 0.0752 ± 0.015 | 0.623 ± 0.42 | 0.96 ± 0.18 | 0.304 ± 0.052
O=C1CN(/N=C/c2ccc([N+](=O)[O-])o2)C(=O)N1 | 0.715 ± 0.42 | 0.621 ± 0.24 | 0.855 ± 0.16 | 0.649 ± 0.36 | 0.764 ± 0.037 | 0.999 ± 0.044 | 0.842 ± 0.048 | 0.665 ± 0.11 | 0.481 ± 0.61 | 0.963 ± 0.21 | 0.745 ± 0.068
CN(C)c1ccc(O)c2c1C[C@H]1C[C@H]3[C@H](N(C)C)C(=O)[C@@H](C(N)=O)C(=O)[C@@]3(O)C(=O)[C@H]1C2=O | 0.636 ± 0.27 | 0.47 ± 0.11 | 0.8372 ± 0.0039 | 0.973 ± 0.03 | 0.776 ± 0.056 | 1.03 ± 0.019 | 0.692 ± 0.016 | 0.306 ± 0.14 | 0.607 ± 0.43 | 0.981 ± 0.18 | 0.686 ± 0.011
N[C@@H](C(=O)N[C@@H]1C(=O)N2C(C(=O)O)=C(Cl)CS[C@H]12)c1ccccc1 | 0.759 ± 0.31 | 0.537 ± 0.076 | 1.02 ± 0.078 | 1.1 ± 0.25 | 0.801 ± 0.021 | 0.911 ± 0.035 | 0.87 ± 0.074 | 0.168 ± 0.067 | 0.579 ± 0.39 | 0.954 ± 0.21 | 0.766 ± 0.036
CN(C)c1ccc(O)c2c1CC1CC3C(N(C)C)C(O)=C(C(N)=O)C(=O)C3(O)C(O)=C1C2=O.Cl (stereo not drawn) | 0.541 ± 0.071 | 0.129 ± 0.0081 | 0.831 ± 0.21 | 0.908 ± 0.4 | 0.4515 ± 0.0044 | 0.955 ± 0.066 | 0.577 ± 0.027 | 0.0902 ± 0.0036 | 0.602 ± 0.4 | 0.939 ± 0.18 | 0.184 ± 0.083
O=C1NCCN1c1ncc([N+](=O)[O-])s1 | 0.684 ± 0.55 | 0.564 ± 0.22 | 0.852 ± 0.12 | 1.16 ± 0.25 | 0.839 ± 0.018 | 0.982 ± 0.011 | 0.863 ± 0.052 | 0.658 ± 0.11 | 0.628 ± 0.47 | 0.389 ± 0.55 | 0.792 ± 0.11
CC(NCCCc1cccc(C(F)(F)F)c1)c1cccc2ccccc12.Cl (stereo not drawn) | 1.09 ± 0.12 | 0.434 ± 0.07 | 1.1 ± 0.31 | 1.18 ± 0.25 | 0.676 ± 0.16 | 1.08 ± 0.17 | 1.01 ± 0.032 | 0.749 ± 0.32 | 0.58 ± 0.37 | 0.953 ± 0.19 | 0.817 ± 0.077
Cc1nnc(SCC2=C(C(=O)O)N3C(=O)[C@@H](NC(=O)Cn4cnnn4)[C@H]3SC2)s1 | 0.719 ± 0.43 | 0.348 ± 0.37 | 0.987 ± 0.14 | 1.17 ± 0.26 | 0.792 ± 0.035 | 0.995 ± 0.059 | 0.9645 ± 0.0053 | 0.137 ± 0.029 | 0.604 ± 0.41 | 0.96 ± 0.22 | 0.862 ± 0.057
